Only some compounds are listed: those with a hit (about 4.7% of all), similar ones and a draw of the others.
D1 PAM: human D1 dopamine receptor positive modulation; P21728; HEK293 TREx D1 cells, calcium flux, dopamine EC20 potentiation; potentiation, % at 10 µM; hit rate 0.036% among 360,000; AID 504651; in the data active = potentiation above about 30%; also: 0% is about no effect
D1 ag: agonists of human D1 dopamine receptor; HEK293 T-REx D1 cells, calcium flux, agonist mode; activation, % at 2 µM; P21728; hit rate 1% among 360,000; also: 0% is about no effect
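Tetracycline-induced HEK293 TREx D1 cells, force-coupled to calcium signalling, were dye-loaded with a no-wash calcium kit. Compound was pin-added after a 10 s baseline. Fluorescence was read kinetically at 1 cycle/s for 180 s, with calcium rises flagged as agonism.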
TRHR ag: activates the human TRH receptor. P34981. TRHR cells, calcium flux fluo-8, FDSS agonist mode. activation, % at 2 µM. hit rate 0.18% among 360,000. AID 493084; also: 0% is about no effect
Target sequence (P34981 whole entry, looked up): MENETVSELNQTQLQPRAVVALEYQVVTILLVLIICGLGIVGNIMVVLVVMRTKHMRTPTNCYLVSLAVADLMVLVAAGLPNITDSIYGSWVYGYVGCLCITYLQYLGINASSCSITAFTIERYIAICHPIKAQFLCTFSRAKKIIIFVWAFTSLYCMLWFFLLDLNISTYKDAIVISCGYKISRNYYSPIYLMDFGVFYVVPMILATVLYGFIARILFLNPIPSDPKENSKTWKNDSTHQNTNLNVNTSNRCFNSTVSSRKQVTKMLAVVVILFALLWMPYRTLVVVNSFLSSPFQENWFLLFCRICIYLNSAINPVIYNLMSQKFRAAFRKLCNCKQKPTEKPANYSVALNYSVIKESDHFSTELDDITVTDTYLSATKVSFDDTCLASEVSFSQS
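TRHR-expressing cells, plated overnight in medium with 10% serum, were loaded with fluo-8 calcium dye at room temperature. After a 10 s baseline, library compound was pin-added and calcium release was recorded kinetically (ex 480/em 530) as agonist response.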
TRHR PAM: allosteric enhancers of human TRH receptor. TRHR cells, fluo-8 calcium fluorescence, EC20 TRH enhancement. enhancement, % at 2 µM. hit rate 0.66% among 360,000; in the data active = enhancement above about 30%; also: 0% is about no effect
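Enhancer read-out: after compound pinning and an initial kinetic agonist-mode read, an EC20 of TRH (10 nM final) was injected and fluo-8 calcium signal (Ex 480/Em 530) followed at 1 s/cycle for 100 cycles in TRHR-expressing cells.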
D1 antag: antagonists of human D1 dopamine receptor. P21728. HEK293 TREx D1 cells, calcium flux, dopamine EC80; hits give low values. activity change, negative = inhibition, % at 10 µM. hit rate 3.2% among 360,000. AID 504652; in the data active = activity change below about -30%; also: % is scaled to controls: 0 for no effect and ±100 for the full control effect
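Tetracycline-induced HEK293 Trex D1 cells, force-coupled to calcium, dye-loaded; compounds added and read 180 s, then EC80 dopamine added and calcium flux tracked kinetically another 180 s.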
An asterisk follows results filed as active; / = not tested or not shown; ! = repeats disagree. Rule as the data show it, unless noted: active = activation above about 30%; inactive = the rest.

SMILES | D1 PAM | D1 ag | TRHR ag | TRHR PAM | D1 antag
CNc1ccc2oc(C[C@H]3O[C@@]4(CC[C@H]3C)O[C@H]([C@H](C)C(=O)c3ccc[nH]3)[C@H](C)C[C@H]4C)nc2c1C(=O)O | -6 | 419* | 123* | -17 | -45*
N#Cc1ccccc1NC(=O)c1cccn(Cc2ccccc2)c1=O | 1 | -1 | 0 | -1 | /
CCC12CN3CC(CC)(CN(C1)C3c1c(C)[nH]c(=O)[nH]c1=O)C2=O (stereo not drawn) | 3 | 3 | 1 | 5 | 1
CC/C(=C\C=C\[C@@H]1C=C[C@@H]2CCC[C@H]2[C@@H]1C(=O)c1ccc[nH]1)[C@@H]1O[C@@H]([C@@H](C)C(=O)O)CC[C@@H]1C | -7 | 29 | 10 | -11 | -60*
NCCc1c[nH]c2ccccc12 | 0 | -1 | 0 | 1 | 3
CCCC1=Nc2cc(C(=O)NC3CCC(C)CC3)ccc2Sc2ccccc21 (stereo not drawn) | -1 | 3 | 0 | 0 | 14
COc1ccccc1-n1c(/C=C/c2ccc(O)cc2)nc2ccccc2c1=O | 0 | 2 | 1 | 39* | -30*
O=C(Nc1ccc(Cl)cc1C(=O)c1ccccc1Cl)c1ccco1 | -7 | 2 | 1 | 1 | -39*
O=C(Cn1ncc2c3ccccc3n(Cc3cccc(Cl)c3)c2c1=O)N1CCC2(CC1)OCCO2 | 6 | 7 | 1 | 4 | 1
COC(=O)c1ccccc1NC(=O)c1cccn(Cc2cccc(Cl)c2)c1=O | -4 | 3 | 0 | 0 | 2
Cc1onc(-c2c(Cl)cccc2Cl)c1C(=O)Nc1ccc2c(C(F)(F)F)cc(=O)oc2c1 | 0 | 4 | 0 | 9 | -30*
Cc1ccc(C(C)(C)C)c(OCC(=O)Nc2ccc(Cl)cc2C(=O)c2ccccc2)c1 | -2 | 1 | 0 | 7 | 12
O=C(COc1ccc(Br)cc1)N1CCN(Cc2ccc3c(c2)OCO3)CC1 | 0 | 5 | 1 | 4 | -34*
NCCc1ccc(S(N)(=O)=O)cc1 | -4 | 0 | 0 | 40* | 5
CC(Cc1ccccc1)NC(=O)/C=C/c1ccc(Cl)cc1 (stereo not drawn) | -9 | 1 | -1 | -9 | -32*
COC(=O)c1ccc(NC(=O)c2cccn(Cc3ccccc3C)c2=O)cc1 | 6 | 2 | 1 | -3 | 2
CCN(CC)c1ccc(/C=C/[N+](=O)[O-])cc1 | -3 | 254* | 72* | 0 | -19
Cc1ccc(S(=O)(=O)Nc2cc(C(=O)N3CCC4(CC3)OCCO4)ccc2N2CCCCC2)cc1 | -7 | 3 | 0 | -6 | 1
Cc1ccccc1-n1c(O)c(/C=C2/C(c3ccccc3)=Nc3ccccc32)c(=O)[nH]c1=O | -5 | 14 | -2 | 2 | -50*
Cc1ccc(Cl)cc1NC(=O)N(Cc1ccc2c(c1)OCO2)C1CCN(Cc2ccccc2)CC1 | 1 | 21 | 3 | -3 | -8
COc1ccc(C)cc1NC(=O)N(Cc1ccc2c(c1)OCO2)C1CCN(Cc2ccccc2)CC1 | 2 | 2 | 0 | 21 | 4
COc1ccc(OC)c(CCNCc2c(C(=O)O)c(C)n(Cc3ccc(F)cc3Cl)c2C)c1 | -1 | 2 | 0 | -4 | -5
COC(=O)C1=C(c2cccc(OCc3ccccc3)c2)C[C@@H]2CC[C@H]1N2C(=O)NCc1cc(C)oc1C(F)(F)F | 8 | 4 | 1 | -6 | -31*
CCn1c(O)c(/C=N/NC(=O)c2ccncc2)c(=O)[nH]c1=S | 0 | 3 | 0 | 10 | -31*
COc1ccc(F)cc1C(=O)C1CCCN(Cc2ccc(O)cc2)C1 (stereo not drawn) | 4 | 4 | 1 | 1 | -2
SMILES | D1 PAM | D1 ag | TRHR ag | TRHR PAM | D1 antag
Cn1cc(C(=O)N2CCCCC2)c2ccccc21 | -3 | 2 | 1 | 2 | -30*
Cc1ccc(/C=C2\C(=O)NC(=S)N(c3ccc(F)cc3)C2=O)o1 | 5 | 9 | 2 | 13 | -15
CN1C2CCC1CC(OC(=O)c1ccc(Cl)cc1)C2 (stereo not drawn) | -2 | 6 | 1 | 3 | 2
CN1/C(=C\C=C2C(=O)NC(=S)NC2=O)C(C)(C)c2ccccc21 | 5 | 484* | 175* | 6 | -1
COc1cc2[nH]c(=S)n(-c3ccccc3)c(=O)c2cc1OC | -3 | 0 | 0 | 1 | -11
O=C(CCc1nc(C2=CCN(Cc3cccc(Cl)c3)CC2)no1)Nc1ccccc1F | 2 | 6 | 0 | -2 | -6
Cc1ccc(Cn2cccc(C(=O)Nc3cc(C)on3)c2=O)cc1 | -3 | 7 | 0 | -3 | /
Cc1cc(C)cc(N2C(=O)/C(=C\c3ccc(N4CCN(C)CC4)o3)C(=O)NC2=S)c1 | -4 | 44* | 28 | 1 | -4
CC1CC(C)CN(CC(=O)c2ccc(OC(F)F)cc2)C1 (stereo not drawn) | -2 | 1 | 0 | -2 | -3
CC(C)Sc1nnc([C@@H](N)Cc2ccccc2)o1 | -2 | 75* | -1 | 10 | -11
O=CC(Cl)P(=O)(N1CCOCC1)N1CCOCC1 (stereo not drawn) | -6 | 1 | 0 | 0 | -36*
Cc1ccccc1-n1nc(C)c2c1NC(=O)CSC2c1ccc(Cl)cc1 (stereo not drawn) | 0 | 1 | -1 | -5 | 13
COc1ccc(OCC(=O)N2CCN(Cc3cc(=O)n4nc(-c5ccc(OC)cc5)sc4n3)CC2)cc1 | 0 | -2 | -1 | 3 | -10
CC1CCC(C(C)C)C(OC(=O)Cn2c(COc3ccccc3)[n+](C)c3ccccc32)C1 (stereo not drawn) | -6 | 41* | 0 | 8 | 22
Cc1cccc(-n2c(O)c(/C=C/C=Nc3ccccc3)c(=O)[nH]c2=O)c1 | 2 | 34* | 19 | -2 | -1
Cc1cccc(-n2c(/C=C/c3ccccc3O)nc3ccccc3c2=O)c1 | -2 | 8 | 3 | 3 | -7
O=C1CC(c2ccccc2Br)c2c(c3ccccc3oc2=O)O1 (stereo not drawn) | 1 | 4 | 1 | -6 | -17
Cc1ccc(-c2nc(CN3C(=O)CN=C(c4ccccc4Cl)c4cc(Cl)ccc43)c(C)o2)cc1 | -2 | 4 | 0 | -2 | -5
CN1CCN(c2nc(N)cc(=O)[nH]2)CC1 | 1 | 2 | 2 | 6 | -58*
CC(=O)OC1(c2ccccc2)CCN(C)C2CCCCC21 (stereo not drawn) | -1 | 8 | 2 | 0 | 8
CN1CCC(c2c[nH]c3ccccc23)C1 (stereo not drawn) | -5 | 6 | -2 | 13 | -32*
CCc1nc(SC)ncc1C(=O)Nc1ccc(Cl)cc1C(=O)c1ccccc1 | 7 | 2 | 0 | -1 | 17
Cc1ccccc1-n1c(/C=C/c2ccc(N(C)C)cc2)nc2ccccc2c1=O | 60* | 197* | 93* | 18 | 10
O=c1cc(C(F)(F)F)c2cc3c4c(c2o1)CCCN4CCC3 | -8 | 330* | 240* | 6 | -65*
Oc1ccc(Cl)cc1CN1CCN(Cc2ccccc2)CC1 | -8 | 3 | 1 | 31* | -3
CSc1nnc([C@@H](N)Cc2ccccc2)o1 | 1 | 1 | 0 | -5 | 11
Cc1cc(C)cc(-n2c(O)c(C=Nc3ccc(N4CCOCC4)cc3)c(=O)[nH]c2=S)c1 | 0 | 35* | 0 | 1 | -4
CCCN1C2CCCC1CC(NC(C)=O)C2 (stereo not drawn) | 0 | 1 | 1 | -1 | 3
